Data published in PubChem BioAssay (NCATS).
Inconclusive results are not listed. Active and inactive are the calls of the source. Calls follow the shape of the dose curve; as a rule, active = well fitted cell-killing curve with a large enough effect; inconclusive = small, poorly fitted or top-dose-only effect, or effect the other way; inactive = no such curve, though single readings can be large or run the other way.

Test: Quantitative High-Throughput drug screen in 47 multiple myeloma cell lines against the NCATS MIPE library collection: XG1_PLB cell viability assay (AID 1919866); also: nearly all actives have a fitted effect of over 35% in size
Conditions: CellTiter-Glo ATP, 48 h; series mostly up to 45.8 µM
Method in brief: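 Cells were exposed to library compounds for 48 hours, after which ATP was measured by CellTiter-Glo. Signal was taken as median relative luminescence units.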
Potency is read from the fitted curve at half-maximal effect.

**Q.** With `CCC(C(=O)O)C1CCC(C)C(C(C)C(O)C(C)C(=O)C(CC)C2OC3(C=CC(O)[C@@]4(CC[C@](C)(C5CC[C@@](O)(CC)C(C)O5)O4)O3)C(C)CC2C)O1` (some centres undefined) as the molecule, how does the Potency read?
**A.** The Potency was 5900 nM (active).

**Q.** With `CC(=O)[C@]1(O)Cc2c(O)c3c(c(O)c2[C@@H](O[C@H]2C[C@H](N)[C@@H](O)[C@H](C)O2)C1)C(=O)c1ccccc1C3=O` as the molecule, how does the Potency read?
**A.** The Potency was 166 nM (active).

**Q.** For `COc1cc(C=CC(=O)CC(=O)C=Cc2ccc(O)c(OC)c2)ccc1O`, which Potency is on record?
**A.** Its Potency is 6790 nM (active).

**Q.** Which Potency does the source give for `CN(CC(=O)N(Cc1ccc(C2CCCCC2)cc1)c1ccc(C(=O)O)c(O)c1)S(=O)(=O)c1c(F)c(F)c(F)c(F)c1F` here?
**A.** Its Potency is 4690 nM (active).

**Q.** Which Potency does the source give for `Cn1cnc(=N)c2[nH]cnc21` here?
**A.** Its Potency is 166 nM (active).

**Q.** With `COc1ccc2c(c1OC)C(=O)OC2[C@H]1c2c(cc3c(c2OC)OCO3)CCN1C` (some centres undefined) as the molecule, how does the Potency read?
**A.** The Potency was 41.8 nM (active).

**Q.** For `C#C[C@]1(O)CC[C@@H]2[C@@H]3CCC4=CC(=O)CC[C@@H]4[C@H]3CC[C@@]21CC`, which Potency is on record?
**A.** The Potency was “inactive”.

**Q.** Which Potency does the source give for `C=C(C)[C@@H]1CC[C@]2(C(=O)O)CC[C@]3(C)[C@H](CC[C@@H]4[C@@]5(C)CC[C@H](O)C(C)(C)[C@@H]5CC[C@]43C)[C@@H]12` here?
**A.** Its Potency is “inactive”.

**Q.** Which Potency does the source give for `CC(=O)OCC(=O)[C@@]1(O)CC[C@H]2[C@@H]3CCC4=CC(=O)CC[C@]4(C)[C@@H]3C(=O)C[C@@]21C` here?
**A.** Its Potency is “inactive”.

**Q.** With `C[C@H](CCC(=O)O)[C@H]1CC[C@H]2[C@@H]3[C@H](O)C[C@@H]4C[C@H](O)CC[C@]4(C)[C@@H]3CC[C@]12C` as the molecule, how does the Potency read?
**A.** Its Potency is “inactive”.

**Q.** Which Potency does the source give for `CCOc1cc2ncc(C#N)c(Nc3ccc(OCc4ccccn4)c(Cl)c3)c2cc1NC(=O)C=CCN(C)C` here?
**A.** The Potency was 132 nM (active).

**Q.** For `C=CC(=O)N1CCc2ccc(-n3c(=O)ccc4cnc5ccc(-c6cnn(C)c6)cc5c43)cc21`, which Potency is on record?
**A.** The Potency was 1320 nM (active).

**Q.** Which Potency does the source give for `NC[C@H]1O[C@H](O[C@H]2[C@@H](O)[C@@H](O[C@H]3O[C@H](CO)[C@@H](O)[C@H](N)[C@@H]3O)[C@H](N)C[C@@H]2N)[C@H](N)C[C@H]1O` here?
**A.** The Potency was “inactive”.

**Q.** Which Potency does the source give for `C[C@H]1COc2c(N3CCN(C)CC3)c(F)cc3c(=O)c(C(=O)O)cn1c23` here?
**A.** The Potency was “inactive”.

**Q.** With `Oc1cc(-c2nc(-c3ccccc3)[nH]c2-c2ccncc2)ccc1Cl` as the molecule, how does the Potency read?
**A.** Its Potency is 2350 nM (active).

**Q.** For `O=c1[nH]c(=O)n([C@H]2C[C@@H](O)[C@@H](CO)O2)cc1C=CBr`, which Potency is on record?
**A.** Its Potency is “inactive”.

**Q.** Which Potency does the source give for `COC[C@H](NC(=O)c1cnc(C)s1)C(=O)N[C@@H](COC)C(=O)N[C@@H](Cc1ccccc1)C(=O)[C@@]1(C)CO1` here?
**A.** The Potency was 74.3 nM (active).

**Q.** Which Potency does the source give for `CN(C)CCN1C(=O)c2cccc3cc(N)cc(c23)C1=O` here?
**A.** Its Potency is 16600 nM (active).

**Q.** For `CCNC(=O)Nc1ccc(-c2nc3c(c(N4CCOC[C@H]4C)n2)CCN(C2COC2)C3)cc1`, which Potency is on record?
**A.** The Potency was 526 nM (active).

**Q.** With `COc1cc([C@@H]2c3cc4c(cc3[C@@H](O[C@@H]3O[C@@H]5CO[C@@H](c6cccs6)O[C@@H]5[C@H](O)[C@@H]3O)[C@H]3COC(=O)[C@H]23)OCO4)cc(OC)c1O` as the molecule, how does the Potency read?
**A.** Its Potency is 526 nM (active).

**Q.** For `CCOC(=O)[C@H](CCc1ccccc1)N[C@@H](C)C(=O)N1[C@@H](C(=O)O)C[C@H]2CCC[C@@H]21`, which Potency is on record?
**A.** Its Potency is 7430 nM (active).

**Q.** With `CC(C)c1cnn2c(NCc3ccccc3)cc(NCCCCCCN)nc12` as the molecule, how does the Potency read?
**A.** Its Potency is 935 nM (active).

**Q.** With `O=C(CCCCCCC(=O)Nc1cccnc1)NO` as the molecule, how does the Potency read?
**A.** Its Potency is 3720 nM (active).

**Q.** With `O=c1ccn([C@@H]2O[C@H](CO)[C@H](O)[C@@H]2F)c(=O)[nH]1` as the molecule, how does the Potency read?
**A.** The Potency was 5900 nM (active).

**Q.** For `NC(=O)N1CCC(CC(=O)N2CCC([C@H]3c4ncc(Br)cc4CCc4cc(Cl)cc(Br)c43)CC2)CC1`, which Potency is on record?
**A.** The Potency was 5260 nM (active).

**Q.** For `CC(C)NC[C@@H](C(=O)N1CCN(c2ncnc3c2[C@H](C)C[C@H]3O)CC1)c1ccc(Cl)cc1`, which Potency is on record?
**A.** The Potency was 1870 nM (active).

**Q.** With `C[C@H](NCc1ccc(OCc2cccc(F)c2)cc1)C(N)=O` as the molecule, how does the Potency read?
**A.** Its Potency is 3720 nM (active).

**Q.** For `O=C(c1ccc(F)cc1)N1CCC[C@H](c2nc(-c3ccc(F)cc3)no2)C1`, which Potency is on record?
**A.** Its Potency is “inactive”.

**Q.** With `Nc1nc(N)c2nc(-c3cccc(O)c3)c(-c3cccc(O)c3)nc2n1` as the molecule, how does the Potency read?
**A.** Its Potency is 4180 nM (active).
